These results are taken from PubChem BioAssay (NCATS).

Inconclusive results are not listed. Active and inactive are the calls of the source. Calls follow the shape of the dose curve; as a rule, active = well fitted cell-killing curve with a large enough effect; inconclusive = small, poorly fitted or top-dose-only effect, or effect the other way; inactive = flat fitted curve, though single readings scatter.
% is scaled to controls: 0 for no effect and ±100 for the full control effect; potency is read from the fitted curve at half-maximal effect.

This experiment is described as follows: qHTS of pediatric cancer cell lines to identify multiple opportunities for drug repurposing: Confirmatory screen for Rh18 cells (AID 1347125). Also: nearly all actives have a fitted effect of over 55% in size. Particulars: Rh18 rhabdomyosarcoma cells, viability; series mostly up to 45.9 µM; activity change, negative = cytotoxic: at the top concentration. The procedure, abridged:
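Cells (500-1,000/well) in growth media were settled 5 h at 37 degrees C, then given compounds for 48 h. Viability was read as CellTiter-Glo luminescence. Primary runs used MIPE at 11 points (0.78 nM-46 µM) and NPC at 8 points (0.59 nM-46 µM); follow-ups used 11 points.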
With `CCCCCCCCCCCC[N+](C)(C)CCOc1ccccc1`, the Potency was 20.8 µM (active).

For `CC[n+]1c(-c2ccccc2)c2cc(N)ccc2c2ccc(N)cc21`, the Potency is 4.14 µM (active).

On to `COc1ccc2c(C(=O)c3ccc(Cl)cc3)c(C)n(CC(=O)O)c2c1`, for which the “activity change, negative = cytotoxic” value was 2.6% (inactive).
